From PubChem BioAssay (Tox21) come the findings set out here.

Structures are written as SMILES. Records with an inconclusive call do not appear. The source made the active and inactive calls. The call rests on the fitted dose curve; in most records, active means well fitted cell-killing curve with a large enough effect in the repeat runs (not every such curve was filed as active); inconclusive means weak or mixed curves, or effect the other way; inactive means no such curve, though single readings can be large or run the other way.
On the % scale 0 is the no-effect control and ±100 the full control effect; potency means the concentration at half of the fitted maximal effect.

A short description of the assay: qHTS assay to identify small molecule antagonists of the estrogen related receptor signaling pathway with the pleiotropic PPARgamma coactivator (PGC) from Tox21 10K library - cell viability counter screen (AID 1224840). Further: nearly all actives have a fitted effect of over 40% in size. The following applies: PGC/ERR reporter cells viability, CellTiter-Fluor, 17.5 h; series mostly up to 92.4 µM; viability change, negative = cytotoxic: at the top concentration. The text has this: National Center for Advancing Translational Sciences [NCATS]
NIH Chemical Genomics Center [NCGC]
U.S. Environmental Protection Agency [EPA]
National Institutes of Environmental Health Sciences [NIEHS]
National Toxicology Program [NTP]
U.S. Food and Drug Administration [FDA]
Estrogen related receptors (ERRs), the first orphan nuclear receptors discovered, play an important role in the control of cellular energy metabolism. ERRs are required for high-energy production in response to the environmental challenges. The pleiotropic PPARgamma coactivator (PGC) is a major partner of ERR and a key regulator in energy homeostasis. Together they have been implicated in the etiology of metabolic disorders such as Type 2 diabetes and metabolic syndrome. ERR-alpha was also identified as an adverse marker for breast cancer progression; ERR-alpha-positive tumors have a poor prognosis. To screen and to identify environmental compounds that perturb the ERR and PGC/ERR signaling pathways could provide valuable information for potential therapeutic or preventive measures in the treatment of metabolic disease. To differentiate true PGC/ERR antagonists or agonist from cytotoxic substances, the assay is multiplexed with cell viability assay.
Tox21 Assay Protocol Summary:
The PGC/ERR cells were dispensed at 2,000 cells/5 ul/well in 1536-well white plates using a Multidrop dispenser. After the assay plates were incubated at a 37 C/5% CO2 incubator for 6 hours, 23 nL of compounds dissolved in DMSO, positive and negative controls or DMSO only was transferred to the assay plate by a pin tool. The plates were incubated at 37 C for 17.5 hours. 1 ul/well of CellTiter-Fluor reagent was added into the assay plates using a Flying Reagent Dispenser. After 30-minute incubation at 37 C/5% CO2, the fluorescence intensity in the plates was measured using a ViewLux plate reader.
On to `CC(C(=O)O)c1ccc(C(=O)c2cccs2)cc1` (stereo not given), for which the “viability change, negative = cytotoxic” value is -2.89% [at 42.5 µM] (inactive). The same measure, in the same setting: with `O=C(NS(=O)(=O)/C=C/c1ccccc1)c1ccc(F)cc1Cl` the figure was 14% (inactive). The same measure, in the same setting: with `O=C(O)c1ccc(O)cc1O` the figure was 3.25% (inactive). For `CC1=C2[C@@H]([C@H](C)CC[C@H]2/C=C(\C)C(=O)O)[C@H](O)C1`, the “viability change, negative = cytotoxic” value is 0.179% (inactive).

For the compound `Cc1ccc(Nc2c(F)cccc2Cl)c(CC(=O)O)c1`, the “viability change, negative = cytotoxic” value is 18.7% [at 42.5 µM] (inactive). Still for that read-out and setting: the same measure for `Oc1cccc2[nH]ccc12`: 12.9% [at 42.5 µM] (inactive). Same read-out and setting: the same measure for `CCCCCCCCCCCCCOS(=O)(=O)O`: -11.8% (inactive); for `CCNc1nc(N)nc(Cl)n1`: 0.101% (inactive). In the case of `CC(C)C(=O)OCCOc1ccccc1`, the “viability change, negative = cytotoxic” value was 7.07% (inactive). On to `O=C(Oc1ccccc1)c1ccc2ccccc2c1O`, for which the “viability change, negative = cytotoxic” value was -4.47% (inactive).

For the compound `CCN(CC)CCNC(=O)c1cc(Cl)c(N)cc1OC`, the “viability change, negative = cytotoxic” value is 1.29% [at 42.5 µM] (inactive). With `CCC1CCC(CCC(=O)O)C1` (stereo not given), the “viability change, negative = cytotoxic” value was 0.613% (inactive).

With `COc1cc(NC(C)CCCN)c2ncccc2c1` (stereo not given), the “viability change, negative = cytotoxic” value was 0.207% [at 42.5 µM] (inactive). Same read-out and setting: with `CC(C)N(C)C` the figure was 0.213% (inactive); with `Cc1ccc(S(=O)(=O)NC(=O)NC2CCCCC2)cc1`, 3.54% [at 42.5 µM] (inactive); with `FC(F)(F)C(F)(F)C(F)(F)C(F)(F)CCI`, 13.9% [at 42.5 µM] (inactive). For the compound `CCO[Si](C)(CCCOCC1CO1)OCC` (stereo not given), the “viability change, negative = cytotoxic” value is -2.68% (inactive). On the same count and under the same terms, the same measure for `CS(=O)(=O)c1ccc([C@@H](C[C@H]2CCC(=O)C2)C(=O)Nc2cnccn2)cc1Cl`: -13% (inactive); for `CCOC(=O)c1ccc(NC(=O)CN2CCCCC2)cc1`: 14.1% [at 42.5 µM] (inactive); for `Cc1oc(=O)oc1COC(=O)[C@@H]1N2C(=O)[C@@H](NC(=O)[C@H](N)c3ccccc3)[C@H]2SC1(C)C`: 18.2% [at 42.5 µM] (inactive).

In the case of `O=C(O)c1cc(Cl)cc(Cl)c1O`, the “viability change, negative = cytotoxic” value was 8.9% (inactive). Regarding `COc1cc(OC)c2ccc(=O)oc2c1`, the “viability change, negative = cytotoxic” value is 1.18% (inactive). Regarding `COc1cc(S(=O)(=O)Nc2ccccc2)c(OC)cc1N`, the “viability change, negative = cytotoxic” value is -15.3% (inactive).

Take `CNCc1ccc(NC(=O)c2c[nH]c3c2C(=O)CCC3)cc1`: the “viability change, negative = cytotoxic” value was -16.8% (inactive). Regarding `COc1ccc(N)c([N+](=O)[O-])c1`, the “viability change, negative = cytotoxic” value is -13.8% (inactive).

On to `CC(C)(C)S`, for which the “viability change, negative = cytotoxic” value is -1.73% (inactive).

As to `Nc1c(Cl)cc(Cl)cc1[N+](=O)[O-]`, the “viability change, negative = cytotoxic” value was 1.2% (inactive). For `CC1=CC[C@@]23C[C@@H]1C(C)(C)[C@@H]2CC[C@H]3C`, the “viability change, negative = cytotoxic” value is 8.61% (inactive). On the same count and under the same terms, the same measure for `CCCCCCCCCCCCCOC(=O)CCSCCC(=O)OCCCCCCCCCCCCC`: 0.0068% [at 19 µM] (inactive). As to `CC(C)C1CCC(C(=O)N[C@H](Cc2ccccc2)C(=O)O)CC1` (stereo not given in full), the “viability change, negative = cytotoxic” value was 16.1% [at 42.5 µM] (inactive). Same read-out and setting: with `CC(=O)C(C)=O` the figure was 0.339% (inactive); with `CCc1ccc(C)cc1`, 0.739% (inactive). The same measure, in the same setting: with `CCN(CC)CCOc1ccccc1C(=O)CCc1ccccc1` the figure was -9.75% [at 42.5 µM] (inactive). With `O=C(/C=C/c1ccc([N+](=O)[O-])cc1)c1ccccc1`, the Potency is 54.6 µM (active).

For the compound `Cc1cn([C@H]2C[C@H](F)[C@@H](CO)O2)c(=O)[nH]c1=O`, the “viability change, negative = cytotoxic” value is 1.73% [at 42.5 µM] (inactive). The same measure, in the same setting: with `N[C@@H](Cc1cc(I)c(O)c(I)c1)C(=O)O` the figure was -0.278% [at 42.5 µM] (inactive). As for `CC(C)(C)NCC(O)COc1cccc2c1C[C@H](O)[C@H](O)C2` (stereo not given in full), the “viability change, negative = cytotoxic” value is 12.1% [at 42.5 µM] (inactive).

As to `CCCCCCCCCCCSCC(=O)O`, the “viability change, negative = cytotoxic” value is 5.58% (inactive). Same read-out and setting: the same measure for `CCCCCCCC(=O)OCCCCCC`: 2.56% (inactive).

`CC(CN(CCN(CC(C)OCCO)CC(C)OCCO)CC(C)OCCO)OCCO` (stereo not given): the “viability change, negative = cytotoxic” value was 1.3% (inactive).
